# According to PubChem BioAssay (EPA / NIEHS):
# Calls of active or inactive are those of the source. Rule for the calls: active = hit-call score of the fitted dose curve at least 0.9, where 1 is the maximum; inactive = score below 0.9.
# Experiment: BSK_BE3C_SRB: Viability Assessment in the BioMAP Diversity Plus: BE3C Assay (AID 2283028);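 for AC50: fitted both ways so AC50 may mark signal gain or loss versus DMSO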
# Conditions: primary human bronchial epithelial cells
# Summary of the method: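 Human bronchial epithelial primary cells in confluent culture, 24 h after chemical dosing; total protein by 0.1% SRB staining after 10% TCA fixation, read at 560 nm. Bidirectional fitting versus DMSO baseline.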
SMILES,outcome,AC50
OCCCCO,inactive,–
CCOP(=S)(OCC)SCS(=O)(=O)C(C)(C)C,inactive,–
OCCN(CCO)CCO,inactive,–
c1ccc2sc(SNC3CCCCC3)nc2c1,inactive,–
O=C(N[C@H]1CN2CCC1CC2)c1ccc2c(c1)OCCO2,inactive,–
COCC(=O)N(c1c(C)cccc1C)[C@H](C)C(=O)OC,inactive,–
Cc1cc(C)cc(C)c1,inactive,–
CCOP(=O)(OCC)OC(=CCl)c1ccc(Cl)cc1Cl,inactive,–
c1ccc(-c2cccc(-c3ccccc3)c2)cc1,inactive,–
Nc1ccc(N)cc1,inactive,–
CN(C)C(=S)S,inactive,–
CCCCOC(=O)COC(=O)c1ccccc1C(=O)OCCCC,inactive,–
Cc1c([N+](=O)[O-])c(C)c([N+](=O)[O-])c(C(C)(C)C)c1[N+](=O)[O-],inactive,–
CC(C)O.CC(C)O.OCCN(CCO)CCO.OCCN(CCO)CCO.[Ti],inactive,–
N#Cc1cccnc1,inactive,–
Cc1ccccc1OP(=O)(Oc1ccccc1C)Oc1ccccc1C,–,16 µM (active)
CCCCCCCCCCCCc1cccc(S(=O)(=O)O)c1,–,26.9 µM (active)

SMILES,outcome,AC50
O=C(O)C1(c2ccc3c(c2)OC[C@H](Cc2ccc(-c4ccccc4)cc2)[C@H]3O)CCCC1,–,26.2 µM (active)
Cc1cc(Cl)ccc1N,inactive,–
CCOC(=O)CCN(SN(C)C(=O)Oc1cccc2c1OC(C)(C)C2)C(C)C,inactive,–
C=CC(Cl)CCl (centres undefined),inactive,–
CCC(C)(C#N)N=NC(C)(C#N)CC (centres undefined),inactive,–
[Cl][Sn]([c]1ccccc1)([c]1ccccc1)[c]1ccccc1,–,0.146 µM (active)
O=[N+]([O-])c1ccc(Nc2ccccc2)cc1,inactive,–
Oc1cc(Cl)c(Cl)cc1Cl,inactive,–
CCCCN(CCCC)C(=S)[S-].CCCCN(CCCC)C(=S)[S-].[Ni+2],inactive,–
O=C(CCl)NCO,inactive,–
O=[N+]([O-])c1cccc2ccccc12,inactive,–
OC(Cc1ccccc1Cl)(Cn1[nH]cnc1=S)C1(Cl)CC1 (centres undefined),inactive,–
Cc1ccc2nc3sc(=O)sc3nc2c1,inactive,–
Cc1cccc(OP(=O)(Oc2cccc(C)c2)Oc2cccc(C)c2)c1,inactive,–
Cc1cc(Cl)ccc1OC(C)C(=O)O (centres undefined),inactive,–
O=c1oc2ccccc2c(O)c1C(CC(O)c1ccc(-c2ccc(Br)cc2)cc1)c1ccccc1 (centres undefined),–,5.05 µM (active)
C#CCOC(=O)/C=C(C)/C=C/CC(C)CCCC(C)C (centres undefined),inactive,–
